Records with an inconclusive call do not appear. Active and inactive are the calls of the source. Calls follow the shape of the dose curve; as a rule, active = well fitted activation curve with a large enough effect in the signal ratio in the repeat runs (not every such curve was filed as active); inconclusive = weak or mixed curves, or effect the other way; inactive = flat fitted curve, though single readings scatter; the % refers to the signal ratio.
Experiment: qHTS assay to identify small molecule agonists of the endoplasmic reticulum stress response signaling pathway (AID 1159516)
Settings: ESRE-bla HeLa, ER stress beta-lactamase reporter, 5 h; series mostly up to 61 µM; activation: at the top concentration
Outline: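 HeLa ESRE-bla reporter line; cpd 5 h, 37 C/5% CO2; LiveBLAzer B/G FRET substrate 2 h RT; ex 405, em 460/530 nm.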
% is scaled to controls: 0 for no effect and ±100 for the full control effect.

Row | Compound | outcome | activation
1 | Cc1ccnc2c1NC(=O)c1cccnc1N2C1CC1 | inactive | 
2 | CC(C(O)c1ccc(O)cc1)N1CCC(Cc2ccccc2)CC1 (stereo not drawn) |  | -0.525% (inactive)
3 | NCCCCCC(=O)O |  | -1.38% (inactive)
4 | NC12CC3CC(CC(C3)C1)C2 |  | -0.342% (inactive)
5 | CC(=O)OCCOCCOCCOC(C)=O | inactive | 
6 | CC[C@@H](N)CO |  | 0.224% [at 78.8 µM] (inactive)
7 | CCC(CO)(CO)COCC(CC)(CO)CO |  | 3.09% (inactive)
8 | COc1ccc(Cc2cnc(N)nc2N)cc1OC |  | 0% (inactive)
9 | O=C(OCc1ccccc1)c1ccc(O)cc1 | inactive | 
10 | CCCC(=O)c1ccccc1 |  | 1.72% (inactive)
11 | COc1nc(C)nc(Cl)c1NC1=NCCN1 |  | 4.09% (inactive)
12 | CCCCN(CCO)CCCC |  | -3.14% [at 78.8 µM] (inactive)
13 | COc1ccc(COC(C)=O)cc1 | inactive | 
14 | CC(=O)CC(C)=O |  | -1.93% [at 78.8 µM] (inactive)
15 | CCN1CCCC1CNC(=O)c1cc(S(=O)(=O)CC)c(N)cc1OC (stereo not drawn) |  | 0.0887% (inactive)
16 | C1COC(NC(C2CC2)C2CC2)=N1 |  | -4.13% (inactive)
17 | NC(N)=NC(=O)Cc1c(Cl)cccc1Cl |  | 3.28% (inactive)
18 | CCC(=O)/C=C/C1C(C)=CCCC1(C)C (stereo not drawn) | inactive | 
19 | C=C(C)C(=O)O | inactive | 
20 | CC(C)(C)c1ccccc1 |  | -0.589% (inactive)
21 | [Cl][In]([Cl])[Cl] |  | -0.114% (inactive)
22 | Cc1occc(=O)c1OC(=O)C(C)C |  | 2.08% (inactive)
23 | NC(N)=Nc1nc(CSCC/C(N)=N/S(N)(=O)=O)cs1 | inactive | 
24 | CCCCCCCCCCCCCCCCCl |  | -2.74% [at 28.5 µM] (inactive)
25 | COC(c1ccccc1)(c1ccccc1)[C@H](Oc1nc(C)cc(C)n1)C(=O)O |  | 0.79% (inactive)
26 | CCCCC/C=C/CC1CC(=O)OC1=O (stereo not drawn) |  | 2.15% (inactive)
27 | O=C(O)c1cc(Cl)cc(Cl)c1 |  | -1.48% (inactive)
28 | CCn1cc(C(=O)O)c(=O)c2cc(F)c(N3CCNC(C)C3)c(F)c21 (stereo not drawn) |  | 5.14% (inactive)

Reference: PubChem BioAssay (Tox21)
